Experimental data taken from PubChem BioAssay (EPA / NIEHS).
Where “and” joins values, the source holds several entries; their conditions need not be identical. Equal values may be shown once. A structure can be active in one record and inactive in another. Calls of active or inactive are those of the source. The calls were made as follows: active = hit-call score of the fitted dose curve at least 0.9, where 1 is the maximum; inactive = score below 0.9.

Assays:
[1] = read-out: Intercellular Adhesion Molecule 1 (ICAM1), ICAM1 (gene 3383); experiment: BSK_3C_ICAM1: BioMAP Diversity Plus: 3C Assay for Intercellular Adhesion Molecule 1 (ICAM1) Biomarker Activity (AID 2283003); details: primary human endothelial cells (HUVEC); actives raise or lower the signal
Method in brief: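 Primary human umbilical vein endothelial cells in the BioMAP 3C system were exposed to chemicals for 24 h, then ICAM-1 was quantified by ELISA. Activity was fitted bidirectionally against the DMSO negative control baseline.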

[2] = BSK_3C_Proliferation: Cell Proliferation Assessment in the BioMAP Diversity Plus: 3C Assay (AID 2283006); details: primary human endothelial cells (HUVEC);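 as to AC50: potency may reflect either rise or fall in cell number versus DMSO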
Method in brief: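 Human umbilical vein endothelial cells were grown sub-confluent and exposed to chemical for 48 h, then fixed with 10% TCA and stained with 0.1% sulforhodamine B; absorbance at 560 nm gave relative cell number, fitted bidirectionally against DMSO baseline.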

[3] = read-out: E-selectin (Homo sapiens) (UniProt P16581); experiment: BSK_3C_Eselectin: BioMAP Diversity Plus: 3C Assay for Eselectin Biomarker Activity (AID 2283015); details: primary human endothelial cells (HUVEC); actives raise or lower the signal
Method in brief: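 Primary human umbilical vein endothelial cells (3C system) were dosed with chemical and cell-surface E-selectin measured by ELISA 24 h later. Bidirectional curve fitting used DMSO as negative control and baseline.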

[4] = read-out: Matrix Metallopeptidase 1 (MMP1), MMP1 (gene 4312); experiment: BSK_BE3C_MMP1: BioMAP Diversity Plus: BE3C Assay for Matrix Metallopeptidase 1 (MMP1) Biomarker Activity (AID 2283024); details: primary human bronchial epithelial cells; actives raise or lower the signal
Method in brief: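 Primary human bronchial epithelial cells were dosed with test chemicals, and MMP1 levels were measured by ELISA 24 h later. Data were fitted bidirectionally against DMSO as the negative control and activity baseline.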

[5] = BSK_BE3C_SRB: Viability Assessment in the BioMAP Diversity Plus: BE3C Assay (AID 2283028); details: primary human bronchial epithelial cells;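 as to AC50: fitted both ways so AC50 may mark signal gain or loss versus DMSO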
Method in brief: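 Human primary bronchial epithelial cells were exposed to test chemicals for 24 h. Total protein in parallel cultures was then measured by staining with 0.1% sulforhodamine B after 10% TCA fixation, with absorbance read at 560 nm. Activity was fitted bidirectionally against DMSO.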

[6] = read-out: Thrombomodulin, THBD (gene 7056); experiment: BSK_3C_Thrombomodulin: BioMAP Diversity Plus: 3C Assay for Thrombomodulin Biomarker Activity (AID 2283029); details: primary human endothelial cells (HUVEC); actives raise or lower the signal
Method in brief: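 Primary human umbilical vein endothelial cells (3C system) were exposed to chemical for 24 h, then thrombomodulin levels were measured by ELISA. Activity was fitted bidirectionally against the DMSO negative control as baseline.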

[7] = read-out: Human Leukocyte Antigen - DR isotype (HLADR), HLA-DRA (gene 3122); experiment: BSK_BE3C_HLADR: BioMAP Diversity Plus: BE3C Assay for Human Leukocyte Antigen - DR isotype (HLADR) Biomarker Activity (AID 2283032); details: primary human bronchial epithelial cells; actives raise or lower the signal
Method in brief: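 Human primary bronchial epithelial cells in the BE3C system were exposed to chemicals for 24 h, after which HLA-DR levels were quantified by ELISA. Activity was fitted bidirectionally, gain or loss of signal, against DMSO as negative control and baseline.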

[8] = read-out: Vascular cell adhesion molecule 1 (VCAM1), VCAM1 (gene 7412); experiment: BSK_4H_VCAM1: BioMAP Diversity Plus: 4H Assay for Vascular cell adhesion molecule 1 (VCAM1) Biomarker Activity (AID 2283033); details: primary human endothelial cells (HUVEC); actives raise or lower the signal
Method in brief: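 Primary human umbilical vein endothelial cells were exposed to chemicals for 24 h, after which VCAM-1 was quantified by ELISA. Responses were fitted bidirectionally against DMSO as negative control and activity baseline.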

[9] = read-out: Interferon-gamma inducible Protein 10 (IP10), CXCL10 (gene 3627); experiment: BSK_BE3C_IP10: BioMAP Diversity Plus: BE3C Assay for Interferon-gamma inducible Protein 10 (IP10) Biomarker Activity (AID 2283034); details: primary human bronchial epithelial cells; actives raise or lower the signal
Method in brief: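 Human primary bronchial epithelial cells were exposed to chemicals for 24 hours, after which IP-10 levels were measured by ELISA. Data were fitted bidirectionally against DMSO, which served as the negative control and activity baseline.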

[10] = read-out: Urokinase-type plasminogen activator receptor (uPAR), PLAUR (gene 5329); experiment: BSK_BE3C_uPAR: BioMAP Diversity Plus: BE3C Assay for Urokinase-type plasminogen activator receptor (uPAR) Biomarker Activity (AID 2283039); details: primary human bronchial epithelial cells; actives raise or lower the signal
Method in brief: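 Primary human bronchial epithelial cells were dosed with chemical and harvested 24 h later; uPAR was quantified by ELISA. Activity was fitted bidirectionally against DMSO as negative control and baseline.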

[11] = read-out: Interleukin-6 (IL6), IL6 (gene 3569); experiment: BSK_CASM3C_IL6: BioMAP Diversity Plus: CASM3C Assay for Interleukin-6 (IL6) Biomarker Activity for (AID 2283040); details: primary human coronary artery smooth muscle cells; actives raise or lower the signal
[12] = read-out: Interleukin-8 (IL8), CXCL8 (gene 3576); experiment: BSK_CASM3C_IL8: BioMAP Diversity Plus: CASM3C Assay for Interleukin-8 (IL8) Biomarker Activity (AID 2283042); details: primary human coronary artery smooth muscle cells; actives raise or lower the signal;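 also: IL-8 protein level quantified by ELISA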
[13] = read-out: Human Leukocyte Antigen - DR isotype (HLADR), HLA-DRA (gene 3122); experiment: BSK_CASM3C_HLADR: BioMAP Diversity Plus: CASM3C Assay for Human Leukocyte Antigen - DR isotype (HLADR) Biomarker Activity (AID 2283043); details: primary human coronary artery smooth muscle cells; actives raise or lower the signal;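 also: cell-surface HLA-DR protein level quantified by ELISA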
[14] = read-out: Monocyte Chemoattractant Protein-1 (MCP1), CCL2 (gene 6347); experiment: BSK_CASM3C_MCP1: BioMAP Diversity Plus: CASM3C Assay for Monocyte Chemoattractant Protein-1 (MCP1) Biomarker Activity (AID 2283046); details: primary human coronary artery smooth muscle cells; actives raise or lower the signal;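 also: MCP-1 level quantified by ELISA 24 h after dosing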
[15] = BSK_CASM3C_Proliferation: Cell Proliferation Assessment in the BioMAP Diversity Plus: CASM3C Assay (AID 2283047); details: primary human coronary artery smooth muscle cells;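 also: sulforhodamine B total protein stain as relative cell number at 560 nm; sub-confluent cells exposed 48 h before staining; fitted both ways against DMSO so gain or loss of cell number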
[16] = read-out: serum amyloid A (SAA), SAA1 (gene 6288); experiment: BSK_CASM3C_SAA: BioMAP Diversity Plus: CASM3C Assay for serum amyloid A (SAA) Biomarker Activity (AID 2283049); details: primary human coronary artery smooth muscle cells; actives raise or lower the signal;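 also: SAA protein level quantified by ELISA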
[17] = read-out: Tissue Factor, F3 (gene 2152); experiment: BSK_CASM3C_TissueFactor: BioMAP Diversity Plus: CASM3C Assay for Tissue Factor Biomarker Activity (AID 2283052); details: primary human coronary artery smooth muscle cells; actives raise or lower the signal;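 also: cell surface tissue factor protein level read by ELISA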
[18] = read-out: Interferon-gamma inducible Protein 10 (IP10), CXCL10 (gene 3627); experiment: BSK_hDFCGF_IP10: BioMAP Diversity Plus: hDFCGF Assay for Interferon-gamma inducible Protein 10 (IP10) Biomarker Activity (AID 2283053); details: primary human foreskin fibroblasts; actives raise or lower the signal
Method in brief: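 Human foreskin fibroblast primary cells (hDFCGF system) were dosed with chemical and assayed at 24 h; IP-10 measured by ELISA. Activity fitted bidirectionally relative to DMSO negative control as baseline.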

[19] = read-out: Urokinase-type plasminogen activator receptor (uPAR), PLAUR (gene 5329); experiment: BSK_CASM3C_uPAR: BioMAP Diversity Plus: CASM3C Assay for Urokinase-type plasminogen activator receptor (uPAR) Biomarker Activity (AID 2283054); details: primary human coronary artery smooth muscle cells; actives raise or lower the signal;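 also: cell-surface uPAR protein level quantified by ELISA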
[20] = read-out: Collagen III, COL3A1 (gene 1281); experiment: BSK_hDFCGF_CollagenIII: BioMAP Diversity Plus: hDFCGF Assay for Collagen III Biomarker Activity (AID 2283056); details: primary human foreskin fibroblasts; actives raise or lower the signal
Method in brief: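 Human foreskin primary fibroblasts were exposed to test chemicals for 24 h, after which collagen III was quantified by ELISA. Activity was fitted bidirectionally against DMSO as negative control and baseline.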

Measured: AC50

E-selectin (Homo sapiens), sequence (P16581 whole entry, looked up): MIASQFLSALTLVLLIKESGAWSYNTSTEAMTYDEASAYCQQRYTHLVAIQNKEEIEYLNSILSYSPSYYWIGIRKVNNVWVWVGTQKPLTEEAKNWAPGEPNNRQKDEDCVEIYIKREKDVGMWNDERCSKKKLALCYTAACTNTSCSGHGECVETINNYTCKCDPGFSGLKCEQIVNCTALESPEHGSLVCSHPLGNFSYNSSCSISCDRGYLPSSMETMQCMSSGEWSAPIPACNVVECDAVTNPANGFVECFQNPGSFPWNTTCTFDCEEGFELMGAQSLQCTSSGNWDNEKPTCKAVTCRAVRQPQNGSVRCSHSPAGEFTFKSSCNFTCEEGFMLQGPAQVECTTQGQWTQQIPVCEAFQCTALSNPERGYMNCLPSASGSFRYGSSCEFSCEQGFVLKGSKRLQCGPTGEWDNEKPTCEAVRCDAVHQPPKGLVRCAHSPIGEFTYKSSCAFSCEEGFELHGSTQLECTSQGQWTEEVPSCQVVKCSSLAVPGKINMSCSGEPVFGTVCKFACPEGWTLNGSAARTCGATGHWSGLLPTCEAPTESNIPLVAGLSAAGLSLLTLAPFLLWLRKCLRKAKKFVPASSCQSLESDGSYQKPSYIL

O=C1C=CC(=O)C=C1
inactive: [5] | [6] | [7] | [10] | [11] | [12] | [14] | [16] | [17] | [19]
active: [1] 20 µM and 28.6 µM | [2] 26.2 µM and 6.35 µM | [3] 13.4 µM and 8.64 µM | [4] 5.14 µM and 4.77 µM | [7] 27 µM | [8] 16.1 µM and 20 µM | [9] 16.3 µM and 30.9 µM | [13] 10.9 µM and 20 µM | [15] 30.4 µM and 15.2 µM | [18] 16.8 µM and 23.7 µM | [20] 20 µM

O=C1C(Cl)=C(Cl)C(=O)C(Cl)=C1Cl
inactive: [5] | [12]
active: [1] 25.4 µM | [2] 5.26 µM | [3] 10.3 µM | [4] 33.9 µM | [6] 5.02 µM | [8] 13.5 µM | [9] 33.2 µM | [10] 29.2 µM | [11] 20 µM | [13] 14.4 µM | [14] 20 µM | [15] 5.78 µM | [16] 20 µM | [17] 6.19 µM | [18] 20 µM | [19] 20 µM | [20] 20 µM

COCC(=O)N(c1c(C)cccc1C)N1CCOC1=O
inactive: [1] | [2] | [3] | [4] | [5] | [6] | [7] | [8] | [9] | [10] | [11] | [12] | [13] | [14] | [15] | [16] | [17] | [18] | [19] | [20]

CC(C)CCCCCCCOP(=O)(Oc1ccccc1)Oc1ccccc1
inactive: [4] | [10] | [11] | [12] | [13] | [14] | [15] | [16] | [17] | [19]
active: [1] 20 µM | [2] 10.1 µM | [3] 20 µM | [5] 32.6 µM | [6] 20 µM | [7] 13.9 µM | [8] 25.1 µM | [9] 28 µM | [18] 9.26 µM | [20] 5.29 µM
